Laboratory results from the supplement of paper PMC3545927.
This is one part of the list. The true hit rate is not given.

Molecular target: furin, P09958
Assay: furin cleavage Z-score vs untreated control; higher = more cleavage, active = 3.5 or more, inactive = 1 or less, 8 variable residues between constant flanks
Summary of the method: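 To give the cleavage Z-score, log read counts were set against furin-free reactions, lowess-adjusted and scaled by median absolute deviation. These counts came from PCR adapter-tagged, sequenced DNA released when purified furin cut 8-mer peptides fused to a cDNA oligonucleotide and held on magnetic beads by their N-terminus. Digests were 0.01 ml, 1:10 enzyme:substrate, in 50 mM HEPES pH 7.5 with CaCl2 and NaCl, for 7.5, 15 or 30 min.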

Chain of furin, P09958 (P09958 whole entry): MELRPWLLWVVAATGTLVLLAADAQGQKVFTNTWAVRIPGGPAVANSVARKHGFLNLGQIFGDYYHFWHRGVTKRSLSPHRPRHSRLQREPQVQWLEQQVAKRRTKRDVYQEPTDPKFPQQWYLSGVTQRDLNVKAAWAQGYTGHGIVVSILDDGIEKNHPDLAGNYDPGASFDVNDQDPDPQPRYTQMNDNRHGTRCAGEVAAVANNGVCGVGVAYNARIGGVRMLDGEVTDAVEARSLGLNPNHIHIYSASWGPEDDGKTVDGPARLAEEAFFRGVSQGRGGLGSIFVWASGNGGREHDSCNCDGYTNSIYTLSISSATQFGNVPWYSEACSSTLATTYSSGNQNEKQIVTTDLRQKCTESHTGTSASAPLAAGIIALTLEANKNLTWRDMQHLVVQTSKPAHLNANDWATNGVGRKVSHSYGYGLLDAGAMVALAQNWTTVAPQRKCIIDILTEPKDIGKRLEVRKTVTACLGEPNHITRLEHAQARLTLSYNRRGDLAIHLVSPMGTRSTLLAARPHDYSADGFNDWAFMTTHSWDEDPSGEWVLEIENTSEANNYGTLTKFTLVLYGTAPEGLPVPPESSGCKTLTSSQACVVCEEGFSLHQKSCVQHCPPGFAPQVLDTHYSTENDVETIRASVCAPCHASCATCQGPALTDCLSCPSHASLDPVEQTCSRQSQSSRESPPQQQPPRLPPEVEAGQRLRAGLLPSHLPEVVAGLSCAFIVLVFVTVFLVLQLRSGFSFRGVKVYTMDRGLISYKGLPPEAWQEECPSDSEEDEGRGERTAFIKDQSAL

Sequence | furin cleavage Z-score (7.5 min) | furin cleavage Z-score (15 min) | furin cleavage Z-score (30 min)
CAQLLRRLHQAGNASASA [HC1138] | -0.809 (inactive) | 0.744 (inactive) | 0.327 (inactive)
CAQLLRRRRAAGNASASA [FS-1475] | 5.21 (active) | 3.72 (active) | 3.69 (active)
CACLSRRRRAAGNASASA [FS-582] | 9.75 (active) | 10.1 (active) | 8.23 (active)
CASLLRERRAAGNASASA [FS-1613] | -0.33 (inactive) | 1.11 | 0.57 (inactive)
CAFLSRRRRAAGNASASA [FS-326] | 8.63 (active) | 7.91 (active) | 6.71 (active)
CAHRSVRRRAAGNASASA [FS-798] | 4.59 (active) | 5.95 (active) | 5.68 (active)
CAEVVTSKWVAGNASASA [HC2214] | -0.244 (inactive) | -0.0853 (inactive) | -0.758 (inactive)
CAWVAMTPTVAGNASASA [HC280] | -0.409 (inactive) | 1.35 | 0.148 (inactive)
CATTPRSGSWAGNASASA [HC50] | 0.195 (inactive) | -0.703 (inactive) | -1.47 (inactive)
CAQASLLKVPAGNASASA [HC612] | -0.764 (inactive) | -0.112 (inactive) | 0.0537 (inactive)
CALLAPITAYAGNASASA [HC673] | -3.12 (inactive) | -1.42 (inactive) | -1.58 (inactive)
CAEVARLRRGAGNASASA [FS-1122] | 0.497 (inactive) | 0.166 (inactive) | 1.11
CARSERSVILAGNASASA [FS-2237] | -0.162 (inactive) | 0.495 (inactive) | -1.51 (inactive)
CARSERNRRGAGNASASA [FS-1406] | 12.7 (active) | 13.3 (active) | 9.9 (active)
CARVQRLRRGAGNASASA [FS-1076] | 6.03 (active) | 4.67 (active) | 4.95 (active)
CAHPQRKRRGAGNASASA [FS-538] | 8.91 (active) | 10.4 (active) | 7.34 (active)
CAGYFRIRRGAGNASASA [FS-931] | 7.65 (active) | 7.42 (active) | 7.31 (active)
CALQVLDSHYAGNASASA [HC1399] | 0.634 (inactive) | 0.79 (inactive) | -1.28 (inactive)
CALTPPHSAKAGNASASA [HC1416] | 0.524 (inactive) | 0.481 (inactive) | -0.0828 (inactive)
CASTPCSPHLAGNASASA [HC2539] | 2.23 | -1.13 (inactive) | 0.314 (inactive)
CALKGSSGGPAGNASASA [HC741] | -0.0654 (inactive) | -1.8 (inactive) | -2.14 (inactive)
CAAKLVALGIAGNASASA [HC863] | 0.999 (inactive) | -2.69 (inactive) | 0.907 (inactive)
CAIKSRFGRGAGNASASA [FS-541] | 4.29 (active) | 4.38 (active) | 4.05 (active)
CAVFKRDAHGAGNASASA [FS-3215] | -0.773 (inactive) | -0.315 (inactive) | 1.52
CAHLVPVLRGAGNASASA [FS-595] | 0.989 (inactive) | -0.535 (inactive) | -1.61 (inactive)

Sequence | furin cleavage Z-score (7.5 min) | furin cleavage Z-score (15 min) | furin cleavage Z-score (30 min)
CAVFQRKRRGAGNASASA [FS-1578] | 12.4 (active) | 12.7 (active) | 9.42 (active)
CAYLHRVGRGAGNASASA [FS-390] | 3.96 (active) | 5.69 (active) | 4.8 (active)
CAFPMRGRRGAGNASASA [FS-1454] | -0.221 (inactive) | -0.337 (inactive) | 0.17 (inactive)
CAFSSRWGRGAGNASASA [FS-1523] | -2.35 (inactive) | 0.914 (inactive) | -0.211 (inactive)
CAYLNRKRRGAGNASASA [FS-634] | 9.69 (active) | 11.9 (active) | 7.89 (active)
CARRGRTGRGAGNASASA [HC904] | -0.725 (inactive) | -0.224 (inactive) | -0.511 (inactive)
CAICSRAARGAGNASASA [FS-1534] | -0.759 (inactive) | 0.0398 (inactive) | -0.381 (inactive)
CALGIGTVLDAGNASASA [HC824] | -0.583 (inactive) | 0.0553 (inactive) | -0.254 (inactive)
CAVVCCSMFYAGNASASA [HC2067] | -1.42 (inactive) | 0.168 (inactive) | -1.67 (inactive)
CAISYRFPRGAGNASASA [FS-37] | 4.87 (active) | 7.38 (active) | 6.94 (active)
CAKKERRPRGAGNASASA [FS-671] | 1.59 | 2.08 | 0.765 (inactive)
CARYFRKRRGAGNASASA [FS-960] | 10.2 (active) | 11.6 (active) | 9.02 (active)
CAGAGNNTLHAGNASASA [HC447] | -0.871 (inactive) | 0.802 (inactive) | -0.559 (inactive)
CADATYSRCGAGNASASA [HC456] | 0.156 (inactive) | 1.42 | 0.00204 (inactive)
CAKVPCHRPSAGNASASA [HC2314] | 1.64 | 0.0197 (inactive) | 0.762 (inactive)
CALGRRTKRAAGNASASA [FS-50] | 9.24 (active) | 10.5 (active) | 6.44 (active)
CARRSRCIRAAGNASASA [FS-1405] | 9.51 (active) | 10.1 (active) | 8.44 (active)
CARRSRLKRAAGNASASA [FS-496] | 11.4 (active) | 11.7 (active) | 8.87 (active)
CARRVRCSGAAGNASASA [FS-2802] | -0.409 (inactive) | 0.495 (inactive) | 0.927 (inactive)
CALGSRYKKAAGNASASA [FS-819] | -0.0568 (inactive) | -0.0472 (inactive) | -0.113 (inactive)
CALGNIIMFAAGNASASA [HC1575] | -0.725 (inactive) | -1.13 (inactive) | -0.0117 (inactive)
CAAENRALRLAGNASASA [FS-113] | 0.559 (inactive) | -1.89 (inactive) | 1.32
CAAEIRLKRAAGNASASA [FS-1442] | 9.68 (active) | 9.78 (active) | 8.4 (active)
CAAEQFKQKAAGNASASA [HC1023] | 0.841 (inactive) | 0.435 (inactive) | -1.43 (inactive)
